“And” between values parts separate entries of the source, which are not always exact repeats. Identical values can stand only once. Inconclusive results are not listed. Some compounds were tested as several samples or in several runs, with calls that do not always agree. The source made the active and inactive calls. The call rests on the fitted dose curve; in most records, active means well fitted curve in the direction sought with a large enough effect in the repeat runs; inconclusive means weak or mixed curves; inactive means no such curve, though single readings can be large; an effect the other way counts as inactive or inconclusive.

A short description of test [1]: qHTS RealTime-Glo MT Cell Viability Assay in HepG2 cells - 40 hour (AID 1224870). Further: nearly all actives have a fitted effect of over 50% in size. Summed up:
(§1)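 HepG2 cells mixed with RealTime-Glo MT reagents (NanoLuc plus cell-permeant prosubstrate) were seeded at 600 cells/well, incubated 5 h at 37 C/5% CO2, then pinned with compounds in DMSO; nonlytic luminescence tracked viability during 40 h treatment.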
(Quantitative high-throughput screening tests each substance at several concentrations.)

A short description of test [2]: A CellTox Green Cytotoxicity Assay to monitor cytotoxicity in HEK293 cells - 40 hour (AID 1224871). Further: nearly all actives have a fitted effect of over 45% in size. Further: potency means the concentration at half of the fitted maximal effect. Summed up:
(§2)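 Tox21 screen in HEK293: membrane-impermeant cyanine dye fluoresces on binding dead-cell DNA; compound pinned 5 h post-seeding, plates held at 37 C, signal read repeatedly through 40 h.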

Test [3] is described as follows: qHTS RealTime-Glo MT Cell Viability Assay in HEK293 cells - 16 hour (AID 1224872). Further: nearly all actives have a fitted effect of over 50% in size. Further: potency means the concentration at half of the fitted maximal effect. Summed up: (§3)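 Luminescence generated by NanoLuc from substrate produced by living HEK293 cells served as the viability signal. Each value reflects the reading at its stated time point during continuous 40 h compound exposure at 37 C.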
Test [4] in a line: qHTS RealTime-Glo MT Cell Viability Assay in HEK293 cells - 40 hour (AID 1224874). Further: nearly all actives have a fitted effect of over 50% in size. Further: potency means the concentration at half of the fitted maximal effect. The conditions noted are these: RealTime-Glo luminescence; max response: stronger effect = lower value. Summed up:
(§4)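 HEK293 + NanoLuc + prosubstrate, 600 cells/well; 5 h, 37 C/5% CO2; compound 23 nL in DMSO by pintool; 37 C; luminescence read at 0, 8, 16, 24, 32 and 40 h time points.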

Test [5] can be described thus: A CellTox Green Cytotoxicity Assay to monitor cytotoxicity in HepG2 cells - 16 hour (AID 1224876). Further: nearly all actives have a fitted effect of over 45% in size. Further: potency means the concentration at half of the fitted maximal effect. Summed up:
(§5)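 Measurements at 0, 8, 16, 24, 32 and 40 h of treatment captured CellTox Green fluorescence in HepG2 cells that had been co-plated with reagent and preincubated 5 h at 37 C/5% CO2.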

A short description of test [6]: qHTS RealTime-Glo MT Cell Viability Assay in HepG2 cells - 32 hour (AID 1224877). Further: nearly all actives have a fitted effect of over 55% in size. Summed up:
(§6)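 Tox21 10K library screened in qHTS format on HepG2 cells carrying RealTime-Glo reagents. Compounds were added after a 5 h preincubation, and the luminescent signal from continuous culture was measured repeatedly during 40 h treatment.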

A short description of test [7]: A CellTox Green Cytotoxicity Assay to monitor cytotoxicity in HepG2 cells - 24 hour (AID 1224878). Further: nearly all actives have a fitted effect of over 45% in size. Further: potency means the concentration at half of the fitted maximal effect. Summed up: as §5
A short description of test [8]: A CellTox Green Cytotoxicity Assay to monitor cytotoxicity in HepG2 cells - 40 hour (AID 1224879). Further: nearly all actives have a fitted effect of over 40% in size. Further: potency means the concentration at half of the fitted maximal effect. Summed up:
as §5

Test [9] in a line: qHTS RealTime-Glo MT Cell Viability Assay in HEK293 cells - 0 hour (AID 1224880). Further: top concentration of the series differs between compounds; nearly all actives have a fitted effect of over 45% in size. Summed up:
as §4

Test [10] can be described thus: A CellTox Green Cytotoxicity Assay to monitor cytotoxicity in HepG2 cells - 0 hour (AID 1224882). Further: nearly all actives have a fitted effect of over 35% in size. Further: potency means the concentration at half of the fitted maximal effect. Summed up: as §5
The nature of test [11]: A CellTox Green Cytotoxicity Assay to monitor cytotoxicity in HepG2 cells - 32 hour (AID 1224883). Further: nearly all actives have a fitted effect of over 50% in size. Further: potency means the concentration at half of the fitted maximal effect. Summed up:
as §5

The nature of test [12]: A CellTox Green Cytotoxicity Assay to monitor cytotoxicity in HEK293 cells - 8 hour (AID 1224884). Further: nearly all actives have a fitted effect of over 35% in size. Further: potency means the concentration at half of the fitted maximal effect. Summed up:
as §2

Test [13] in a line: qHTS RealTime-Glo MT Cell Viability Assay in HepG2 cells - 16 hour (AID 1224885). Further: nearly all actives have a fitted effect of over 50% in size. Further: potency means the concentration at half of the fitted maximal effect. Summed up: as §6
A short description of test [14]: qHTS RealTime-Glo MT Cell Viability Assay in HEK293 cells - 8 hour (AID 1224887). Further: nearly all actives have a fitted effect of over 50% in size. Further: potency means the concentration at half of the fitted maximal effect. Summed up:
as §4

Test [15] in a line: A CellTox Green Cytotoxicity Assay to monitor cytotoxicity in HEK293 cells - 16 hour (AID 1224888). Further: nearly all actives have a fitted effect of over 35% in size. Summed up:
as §2

A short description of test [16]: qHTS RealTime-Glo MT Cell Viability Assay in HepG2 cells - 0 hour (AID 1224889). Further: nearly all actives have a fitted effect of over 50% in size. Summed up: as §6
Test [17] in a line: qHTS RealTime-Glo MT Cell Viability Assay in HepG2 cells - 8 hour (AID 1224873). Further: nearly all actives have a fitted effect of over 55% in size. Summed up:
as §1

Test [18] is described as follows: A CellTox Green Cytotoxicity Assay to monitor cytotoxicity in HEK293 cells - 32 hour (AID 1224881). Further: nearly all actives have a fitted effect of over 40% in size. Summed up:
as §2

A short description of test [19]: qHTS RealTime-Glo MT Cell Viability Assay in HEK293 cells - 24 hour (AID 1224886). Further: nearly all actives have a fitted effect of over 50% in size. Further: potency means the concentration at half of the fitted maximal effect. Summed up: as §3
Test [20] is described as follows: A CellTox Green Cytotoxicity Assay to monitor cytotoxicity in HEK293 cells - 24 hour (AID 1224875). Summed up:
as §2
On the % scale 0 is the no-effect control and ±100 the full control effect.

`COc1ccc(C(=O)c2ccccc2)c(O)c1`: the outcome in test [1] and in [6] was inactive. Moreover, the Potency entry in [2], in [5], in test [7], in test [8], in test [9] and in test [10] was “inactive” each time. Further, the Potency entry in [11], in [12], in [13], in test [14], in test [15] and in test [16] was “inactive” in each case. Further, the Potency result in test [3] is “inactive and 21.9 µM (active)”; in test [4], 7.76 µM (active). Besides, the max response in [4] was -12.2% (inactive) and 5.78% (inactive).

Regarding `CN(C)C=O`, the molecule was classed as inactive in [1], in test [17] and in test [6]. The Potency result in test [2], in [3], in test [5], in test [7], in test [8] and in test [9] was “inactive” throughout. Also, the Potency result in test [10], in test [11], in test [12], in test [13], in test [14] and in [15] was “inactive” in each case. Further, the Potency result in test [16] is “inactive”. Further, the max response in [4] was 2.24% (inactive) and 2.36% (inactive).

Take `O=c1cc[nH]c(=O)[nH]1`: the call in test [1], in test [17] and in test [6] was inactive. Besides, the Potency result in test [2], in test [3], in test [5], in [7], in [8] and in [18] was “inactive” throughout. In addition, the Potency result in test [10], in test [11], in test [12], in [13], in test [14] and in test [15] was “inactive” in each case. For the same molecule, the Potency entry in test [16] is “inactive”. Besides, the max response in test [4] was -9.27% (inactive) and 1.51% (inactive).

Turning to `C=CC(=O)NC(C)(C)CS(=O)(=O)O`, the outcome in test [1], in [17] and in test [6] was inactive. Also, the Potency entry was “inactive and 43.6 µM (active)” in test [2]; “inactive and 24.5 µM (active)” in test [5]; “inactive and 24.5 µM (active)” in test [7]; “inactive and 43.6 µM (active)” in [8]; “inactive and 27.5 µM (active)” in [10]; “inactive and 24.5 µM (active)” in test [11]. In test [12], the Potency entry is “inactive and 43.6 µM (active)”. The Potency entry in test [3], in test [9], in test [13], in test [14] and in test [16] was “inactive” each time. Further, the max response in [4] was -2.52% (inactive) and 4.35% (inactive) and 4.55% (inactive).

Consider `CCCCCCCCCCCCCCCCCC(=O)OCC(O)CO` (stereo unspecified), for which the call in test [1], in [17] and in [6] was inactive. The Potency result in test [2], in test [3], in test [5], in test [7], in [8] and in test [9] was “inactive” in each case. In addition, the Potency result in test [10], in [11], in [12], in test [13], in test [19] and in [14] was “inactive” in each case. Also, the Potency entry in [15] and in test [16] was “inactive” throughout. Moreover, the max response in test [4] is 10.4% (inactive) and 6.82% (inactive) and 1.48% (inactive).

In the case of `CO[C@H]1C=CO[C@@]2(C)Oc3c(C)c(O)c4c(O)c(c(/C=N/N5CCN(C)CC5)c(O)c4c3C2=O)NC(=O)/C(C)=C\C=C[C@H](C)[C@H](O)[C@@H](C)[C@@H](O)[C@@H](C)[C@H](OC(C)=O)[C@@H]1C`, the outcome in test [1] and in [6] was inactive. Moreover, the Potency result in test [2], in [20], in test [5], in test [7], in test [8] and in [9] was “inactive” throughout. For the same molecule, the Potency entry in [10], in test [11], in test [12], in [15] and in [16] was “inactive” in each case. The Potency is 6.96 µM (active) and 2.21 µM (active) and 21.3 µM (active) in test [3]; 22 µM (active) and 15.7 µM (active) in test [4]; 12.4 µM (active) in test [13]; 12.4 µM (active) and 4.42 µM (active) and 21.3 µM (active) in test [19]; 2.77 µM (active) and 988 nM (active) and 10.7 µM (active) in [14].

Take `C[C@]12CC[C@@H]3c4ccc(O)cc4C[C@@H](CCCCCCCCCS(=O)CCCC(F)(F)C(F)(F)F)[C@H]3[C@@H]1CC[C@@H]2O` (stereo partly specified): the call in test [1] and in test [6] was inactive. For the same molecule, the Potency entry in [2], in [20], in [5], in test [7], in test [8] and in [9] was “inactive” in each case. Moreover, the Potency entry in test [10], in test [11], in test [12], in test [13], in test [15] and in test [16] was “inactive” in each case. Moreover, the Potency in test [3], in test [4], in test [19] and in test [14] was 43.6 µM (active) in each case.

Consider `Cc1ccc(O)c(-n2nc3ccccc3n2)c1`, for which the molecule was called inactive in test [1] and in [6]. In addition, the Potency entry in test [2], in [3], in [20], in test [5], in test [7] and in test [8] was “inactive” throughout. Further, the Potency result in [9], in test [18], in test [10], in test [11], in test [12] and in test [13] was “inactive” in each case. The Potency entry in [19], in test [14], in test [15] and in [16] was “inactive” each time. Further, the max response in test [4] is -4.85% (inactive) and -18.6% (inactive) and -8.22% (inactive).

Turning to `OC[C@@H](O)[C@@H](O)[C@H](O)[C@H](O)CO`, the molecule was classed as inactive in test [1], in [17] and in test [6]. The Potency entry in test [2], in test [3], in test [5], in test [7], in test [8] and in [18] was “inactive” each time. In addition, the Potency entry in test [10], in test [11], in [12], in [13], in test [19] and in test [14] was “inactive” in each case. Besides, the Potency result in test [15] and in test [16] was “inactive” throughout. In addition, the max response in test [4] is 5.62% (inactive) and 0.187% (inactive) and 10.1% (inactive).

Regarding `NC(=O)N/N=C/c1ccc([N+](=O)[O-])o1`, the molecule was classed as inactive in test [1], in [17] and in test [6]. Moreover, the Potency result in [2], in test [3], in test [5], in test [7], in test [8] and in [18] was “inactive” in each case. Moreover, the Potency result in test [10], in test [11], in [12], in [13], in [19] and in test [14] was “inactive” throughout. Also, the Potency entry in [15] and in test [16] was “inactive” in each case. Besides, the max response in [4] was -0.165% (inactive).
